Here are results for 54 sequences from paper PMC7819943, “Rice protein-binding microarrays: a tool to detect cis-acting elements near promoter regions in rice”.

In all, about 39,000 sequences were measured (“fluorescence intensity (a.u.)”: median about 4,300, highest 2% from about 39,000 on). The full list was thinned out, with the highest values kept by preference.

The target in the test is T1, OsSMF1 (Oryza sativa, UniProt Q6ZLB0 1-436).
T1 sequence: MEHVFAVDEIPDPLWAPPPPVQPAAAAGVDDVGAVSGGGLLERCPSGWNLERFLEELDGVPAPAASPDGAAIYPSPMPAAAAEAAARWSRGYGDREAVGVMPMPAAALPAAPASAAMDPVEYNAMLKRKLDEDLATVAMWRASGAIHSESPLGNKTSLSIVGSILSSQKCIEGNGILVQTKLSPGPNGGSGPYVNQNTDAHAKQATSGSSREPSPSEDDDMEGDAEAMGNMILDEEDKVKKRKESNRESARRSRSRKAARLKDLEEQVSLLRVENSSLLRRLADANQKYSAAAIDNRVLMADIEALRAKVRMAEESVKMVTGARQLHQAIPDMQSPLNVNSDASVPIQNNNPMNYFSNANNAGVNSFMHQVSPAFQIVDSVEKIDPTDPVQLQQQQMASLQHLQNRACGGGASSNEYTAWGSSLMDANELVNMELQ
Briefly: protein-binding microarray (RPBM); PBS, 2% BSA, 51.3 ng/ul salmon testes DNA, 50 uM zinc acetate, 200 nM TF, 25 C, 1 h; high values mean tight binding. Particulars: protein: recombinant; tags: N-terminal polyhistidine and DsRed monomer fusion (pET32a); chain copies: 2; label: CyDye5-dUTP incorporated in the synthesized complementary strand; 3' TTTTT single-stranded linker to array surface; dsDNA, one strand shown. An outline of the steps:
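The binding signal is fluorescence intensity per array feature (arbitrary units). Readings came from an Axon 4000B scanner after a washed, 2% BSA-blocked, double-stranded custom Agilent array had been incubated for 1 h at 25 °C with 200 nM protein and 50 µM zinc acetate. The protein was a Ni–NTA-purified transcription factor fused N-terminally to polyhistidine and DsRed, expressed in E. coli BL21-CodonPlus.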
In the case of “AGTGAAGTCACAAGGAAGTGACGAGGATGAGGACGAGGAGCGGAGTCACCTAGTGCAG”, the binding signal is 28700 fluorescence intensity (a.u.).
The result for “TCCCTTGTCGACACATGCGTGTCAGCTCCAGGTTTATAACCGGAGTCACCTAGTGCAG” reads 6370 fluorescence intensity (a.u.).
In the case of “GAGTTTGATAGCTTAGCAGAAATAGTTTTGCTGACGTGGCCGGAGTCACCTAGTGCAG”, the binding signal is 40700 fluorescence intensity (a.u.).
Turning to “CCCACCTTTCAAATTCCACGTCCGCCAATAATATTATTACCGGAGTCACCTAGTGCAG”, the binding signal is 6710 fluorescence intensity (a.u.).
Regarding “ATACGGCACCATTTACGTGTATATGTGTCGTACATGCATACGGAGTCACCTAGTGCAG”, the binding signal was 3470 fluorescence intensity (a.u.).
The result for “ATTCCTATCATTGGAGTATGTGTGCACGTCATTAGTGCCACGGAGTCACCTAGTGCAG” reads 6500 fluorescence intensity (a.u.); that for “AAATGCTGACTGGACTGCCACGTGTACGCCACGTAGACCACGGAGTCACCTAGTGCAG”, 45400 fluorescence intensity (a.u.).
The result for “TTATTTTGGTCAGTTGAAGTGTGGAAAATGGTGAAAATCTCGGAGTCACCTAGTGCAG” reads 3880 fluorescence intensity (a.u.).
For “GATGTTACGCGTGTAATGGTGTGTGCGTGTATATACTTTGCGGAGTCACCTAGTGCAG”, the binding signal is 7330 fluorescence intensity (a.u.).
The result for “TCCTTCGATTCCAAGCATATAGTAATATATGACACGATGCCGGAGTCACCTAGTGCAG” reads 5000 fluorescence intensity (a.u.); that for “GTTTTGACCCGGTTTTGGTCTACGTGGCGCTGAGTCAGCGCGGAGTCACCTAGTGCAG”, 29900 fluorescence intensity (a.u.).
For “CGAGGCGGGGTGCACCTTCATGGTCAGTGGCCCGTGGTTCCGGAGTCACCTAGTGCAG” the value was 4270 fluorescence intensity (a.u.).
Regarding “TTGACCGCTTGACGCGGAGCTCCCCGCCGGCCTCCTCCCCCGGAGTCACCTAGTGCAG”, the binding signal was 4540 fluorescence intensity (a.u.).
As to “CAACCATGGCGTCATCCTCTTCCTCCTCCTCCTCCTCCTCCGGAGTCACCTAGTGCAG”, the binding signal was 5800 fluorescence intensity (a.u.).
In the case of “ACCCGCGCGCCGGCCGCGTCATCGACGACATCGTGCGTACCGGAGTCACCTAGTGCAG”, the binding signal was 3920 fluorescence intensity (a.u.).
For “TTGTTAATTACCGCGATTGATGTCGAGCTTGCATTTTGATCGGAGTCACCTAGTGCAG” the value was 3540 fluorescence intensity (a.u.).
The result for “CTATGTTTTACACTTACACTCCTATCAAAATCCTACGTTTCGGAGTCACCTAGTGCAG” reads 22600 fluorescence intensity (a.u.).
For “AAAATTGTTCAAAGGATGGCGTAACTTTGGCGTGGAATTACGGAGTCACCTAGTGCAG” the value was 3180 fluorescence intensity (a.u.); for “TCTGTTTAGTTACATCACTGATGGTCTTGATTTCGCAGTGCGGAGTCACCTAGTGCAG”, 4040 fluorescence intensity (a.u.); for “TGCCAATGGTGTGTGCAATTGCAACATGCGTTTGGTTGTGCGGAGTCACCTAGTGCAG”, 4100 fluorescence intensity (a.u.).
As to “CCCCGCTTCGCCGCCGGCCGCCTCTCTCTTCTCAAGAGTCCGGAGTCACCTAGTGCAG”, the binding signal is 3340 fluorescence intensity (a.u.).
In the case of “CTATATTAATTAATGAATTAGCAATTGGATGTACCAATTTCGGAGTCACCTAGTGCAG”, the binding signal is 41000 fluorescence intensity (a.u.).
The result for “CTCGAGCCCGCGGATGGCGCCCCATGGCGTGGCGGCGGAGCGGAGTCACCTAGTGCAG” reads 3820 fluorescence intensity (a.u.); that for “AAGCGCACGCACACATATGCCACGCATTGACGCATGGCACCGGAGTCACCTAGTGCAG”, 5630 fluorescence intensity (a.u.).
Take “CAACAATACAGTTATTGGTAATTACAAGCTACTAGTATACCGGAGTCACCTAGTGCAG”: the binding signal was 18600 fluorescence intensity (a.u.).
Turning to “TGCACGCTGCGGCGTACGTCGCGTGCGCACACGGGAATTTCGGAGTCACCTAGTGCAG”, the binding signal is 3190 fluorescence intensity (a.u.).
On to “CACATCGTTGCCAATGTTGCCACGTACCAAGGTCATATGGCGGAGTCACCTAGTGCAG”, for which the binding signal was 9400 fluorescence intensity (a.u.).
In the case of “GGTTGAGTGACGCGCTATTTCTGGTATTGCGTATGAAGGGCGGAGTCACCTAGTGCAG”, the binding signal was 3520 fluorescence intensity (a.u.).
For “ACGATATGACGGAAAAGTTGGAAGTTTGTGTGTAGAAAAGCGGAGTCACCTAGTGCAG” the value was 3140 fluorescence intensity (a.u.); for “TTTCCAATCACGTATTCCGGACAAAGGCCTAAACCTGCTCCGGAGTCACCTAGTGCAG”, 35800 fluorescence intensity (a.u.).
For “AGTACTAGTTGGAATCATATGTGTCTATGGAGTATATTTTCGGAGTCACCTAGTGCAG” the value was 3160 fluorescence intensity (a.u.).
On to “CGGAGAGGGAGAAGGAGAGGAGAGGGGCTGATAGGTGGGGCGGAGTCACCTAGTGCAG”, for which the binding signal was 3520 fluorescence intensity (a.u.).
As for “GGGTCATTTGTCCCTTTCTGGAATGAAGTGCTTTGTAAAACGGAGTCACCTAGTGCAG”, the binding signal was 33100 fluorescence intensity (a.u.).
For “AGAGGGCGTGTACTCGTGACATCGTGTGTGTGCGTGTGCGCGGAGTCACCTAGTGCAG”, the binding signal is 6670 fluorescence intensity (a.u.).
For “ATATATACCTGCATACACTAGACTAGTATAATACCTGGCACGGAGTCACCTAGTGCAG” the value was 3530 fluorescence intensity (a.u.).
For “AGTATCAGATTCCAACTCACATGCCACGTCACATGCATGCCGGAGTCACCTAGTGCAG”, the binding signal was 42200 fluorescence intensity (a.u.).
The result for “GGCCAGTTCTCTTCCACGTGGAGGCGGCCTCTCACAGCCGCGGAGTCACCTAGTGCAG” reads 10300 fluorescence intensity (a.u.).
For “TCAATAGAAAATAAACTGATTCATGTTAAAACCTTCACACCGGAGTCACCTAGTGCAG” the value was 46600 fluorescence intensity (a.u.); for “AAACCCGGAGAGAGTGGTGTTCGTGGACGTCACCCCATTTCGGAGTCACCTAGTGCAG”, 4440 fluorescence intensity (a.u.).
The result for “GTAAAGCCTCGATATATCGATCGATTCCAGCTGTGGCACCCGGAGTCACCTAGTGCAG” reads 3620 fluorescence intensity (a.u.); that for “AAATGGGGCCTAGAGTTCCAACCAATTGCAGCAAGAGCAGCGGAGTCACCTAGTGCAG”, 3230 fluorescence intensity (a.u.); that for “TTAACAGTTGGTTACTAGTCCTAATTAATTCAGTAGCAATCGGAGTCACCTAGTGCAG”, 4700 fluorescence intensity (a.u.).
“GTGGGCTTAGACGGCCCAGTCATGACCCTTTCATTTCGTGCGGAGTCACCTAGTGCAG”: the binding signal is 3440 fluorescence intensity (a.u.).
For “TTTCAAAATATTCAGTTTGAGAATATGTAAATCTTATGGGCGGAGTCACCTAGTGCAG” the value was 20100 fluorescence intensity (a.u.).
Regarding “CGGAGGGAGTATAAAAGAACAATACTTCTATAAATTTTGTCGGAGTCACCTAGTGCAG”, the binding signal was 40300 fluorescence intensity (a.u.).
For “GAGCAGTAATGCGTGTGCGGCGATTGGCACGTGCATGGTGCGGAGTCACCTAGTGCAG” the value was 3780 fluorescence intensity (a.u.).
The result for “AAACTTTATGTATAGAAATAATATATATATATATATATATCGGAGTCACCTAGTGCAG” reads 29000 fluorescence intensity (a.u.); that for “TATTACCACGTAGGCGCCACGTGGCGCCACGTCAGCAAAACGGAGTCACCTAGTGCAG”, 42100 fluorescence intensity (a.u.).
Regarding “TAAAGTAAACTCGATCTCTTTCCGAGAAGTGTATTATTTTCGGAGTCACCTAGTGCAG”, the binding signal was 41400 fluorescence intensity (a.u.).
For the sequence “AAACTGGCAAACGCGTCACATGAGTTTTACCTACCAATGTCGGAGTCACCTAGTGCAG”, the binding signal was 3230 fluorescence intensity (a.u.).
For “GCCACACCTCCCATTCCTTAGCCAAACACTCGCACTACTCCGGAGTCACCTAGTGCAG” the value was 3200 fluorescence intensity (a.u.); for “AGCAACCAAATCTTCCCAATTCTCACTTGCTCCTAGATACCGGAGTCACCTAGTGCAG”, 3840 fluorescence intensity (a.u.).
For the sequence “GCGCCACGTAGACGCCACGTCAGCCAAAACCGCCCTCCATCGGAGTCACCTAGTGCAG”, the binding signal was 52000 fluorescence intensity (a.u.).
Turning to “CAGTTACGCGCCGTGCCTACCCGTGTATCACCGCGATGAGCGGAGTCACCTAGTGCAG”, the binding signal is 3270 fluorescence intensity (a.u.).
